The nature of experiment [1]: antimalarial activity against Dd2 strain (AID 2302;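 active means growth inhibition above 50% at the single 2 µM test dose, taken to imply half-maximal potency below 2 µM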;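 further: 0% = DMSO untreated growth and 100% = chloroquine plus artemisinin killed control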). The note with it: P. falciparum Dd2 in RBCs, LDH growth readout, 72 h; at 2 µM; stronger effect = higher value.
Experiment [2] in a line: human hepatoma cell viability loss – ATP luminescence, cytotoxicity control for P. falciparum antimalarial project, primary screen (AID 2303;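 active means inhibition above 50%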;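 further: 0% = DMSO wells and 100% = digitonin-killed cells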). The note with it: HepG2 viability, 24-48 h, at 10 µM, stronger effect = higher value.
Experiment [3] has as its target L-lactate dehydrogenase (Plasmodium falciparum (isolate CDC / Honduras)) (UniProt Q27743). In words: PfLDH activity inhibition – cell lysate, 3D7 strain, counter-screen for P. falciparum growth inhibition project (AID 2304).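 Further: 0% = vehicle and 100% = reference inhibitor.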 Conditions: P. falciparum 3D7 crude extract, LDH APAD/NBT absorbance; at 2 µM; stronger effect = higher value. For orientation: A counterscreen serves to expose hits that act by an unwanted route or on another target.

Experiment [4] can be described thus: inhibition of 3D7 malaria parasite growth – strain 3D7 (AID 2306).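 Further: 0% = DMSO wells and 100% = chloroquine plus artemisinin control wells.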 The note with it: P. falciparum 3D7 erythrocytic growth, LDH absorbance, 72 h; at 2 µM; stronger effect = higher value.
For experiment [5], the target named is Calcium-dependent protein kinase 1 (Plasmodium falciparum (isolate 3D7)) (UniProt P62344). As to the kind of experiment: PfCDPK1 kinase inhibitors, biochemical, TCAMS library (AID 1159585; cut-off not given, nearly all actives have IC50 up to about 0.98 µM;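 further: inhibitors leave more ATP so luminescence rises with inhibition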). Conditions: recombinant PfCDPK1, Kinase-Glo ATP depletion luminescence. A general note: Kinase-Glo measures the ATP left after a reaction by luminescence.
In experiment [6] the target is Plasmodium falciparum protein kinase 6 (PK6, PF3D7_1337100) (UniProt Q8IDW1). As to the kind of experiment: PfPK6 kinase inhibitors, biochemical, TCAMS library (AID 1159586). Conditions: recombinant PfPK6, Kinase-Glo ATP depletion luminescence.
Experiment [7] deals with Protein kinase 7 (PK7), Plasmodium falciparum 3D7 (PF3D7_0213400) (UniProt Q7YTF7). In words: inhibition of Plasmodium PK7 catalytic activity – biochemical, TCAMS antimalarial set, Kinase-Glo luminescence (AID 1159587). The note with it: recombinant PfPK7, Kinase-Glo ATP depletion luminescence.
Experiment [8] addresses Calcium-dependent protein kinase 4 (Plasmodium falciparum (isolate 3D7)) (UniProt Q8IBS5). In words: PfCDPK4 kinase inhibitors, biochemical, TCAMS library (AID 1159588; cut-off not given, nearly all actives have IC50 up to about 0.91 µM). Conditions: recombinant PfCDPK4, Kinase-Glo ATP depletion luminescence.

Unmarked numbers belong to inactive results. For some of these results: Potency and affinity values are given separately. Active and inactive are the calls of the source. Unless noted, how the calls were made is not given here.

Chain of Protein kinase 7 (PK7), Plasmodium falciparum 3D7 (PF3D7_0213400) (Q7YTF7 1-343): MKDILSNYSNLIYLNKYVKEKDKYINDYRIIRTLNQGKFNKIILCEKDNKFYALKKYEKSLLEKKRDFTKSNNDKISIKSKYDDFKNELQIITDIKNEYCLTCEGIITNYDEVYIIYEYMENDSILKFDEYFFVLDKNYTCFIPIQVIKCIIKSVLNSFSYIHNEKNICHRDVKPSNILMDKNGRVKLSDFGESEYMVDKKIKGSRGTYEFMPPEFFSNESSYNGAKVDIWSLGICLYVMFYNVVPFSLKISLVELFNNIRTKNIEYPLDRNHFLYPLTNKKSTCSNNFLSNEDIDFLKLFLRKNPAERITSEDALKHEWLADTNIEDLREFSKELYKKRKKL
Chain of Plasmodium falciparum protein kinase 6 (PK6, PF3D7_1337100) (Q8IDW1 1-305): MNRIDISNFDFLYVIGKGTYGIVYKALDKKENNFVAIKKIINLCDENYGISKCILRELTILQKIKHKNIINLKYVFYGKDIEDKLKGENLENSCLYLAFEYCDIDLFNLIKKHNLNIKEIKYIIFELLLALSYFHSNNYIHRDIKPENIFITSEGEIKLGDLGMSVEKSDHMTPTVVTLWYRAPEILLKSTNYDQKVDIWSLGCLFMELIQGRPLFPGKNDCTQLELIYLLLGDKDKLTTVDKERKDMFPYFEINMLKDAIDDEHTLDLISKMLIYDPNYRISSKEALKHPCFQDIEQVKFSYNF
Chain of L-lactate dehydrogenase (Plasmodium falciparum (isolate CDC / Honduras)) (Q27743 whole entry, looked up): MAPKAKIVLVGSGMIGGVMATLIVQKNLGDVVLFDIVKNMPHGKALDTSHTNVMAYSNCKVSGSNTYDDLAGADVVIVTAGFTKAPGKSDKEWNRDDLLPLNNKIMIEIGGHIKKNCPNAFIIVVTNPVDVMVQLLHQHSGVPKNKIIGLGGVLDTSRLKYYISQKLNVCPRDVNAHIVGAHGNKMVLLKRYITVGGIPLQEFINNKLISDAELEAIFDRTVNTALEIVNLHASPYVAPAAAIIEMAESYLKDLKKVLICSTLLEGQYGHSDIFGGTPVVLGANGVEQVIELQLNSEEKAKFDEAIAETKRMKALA
Chain of Calcium-dependent protein kinase 4 (Plasmodium falciparum (isolate 3D7)) (Q8IBS5 whole entry, looked up): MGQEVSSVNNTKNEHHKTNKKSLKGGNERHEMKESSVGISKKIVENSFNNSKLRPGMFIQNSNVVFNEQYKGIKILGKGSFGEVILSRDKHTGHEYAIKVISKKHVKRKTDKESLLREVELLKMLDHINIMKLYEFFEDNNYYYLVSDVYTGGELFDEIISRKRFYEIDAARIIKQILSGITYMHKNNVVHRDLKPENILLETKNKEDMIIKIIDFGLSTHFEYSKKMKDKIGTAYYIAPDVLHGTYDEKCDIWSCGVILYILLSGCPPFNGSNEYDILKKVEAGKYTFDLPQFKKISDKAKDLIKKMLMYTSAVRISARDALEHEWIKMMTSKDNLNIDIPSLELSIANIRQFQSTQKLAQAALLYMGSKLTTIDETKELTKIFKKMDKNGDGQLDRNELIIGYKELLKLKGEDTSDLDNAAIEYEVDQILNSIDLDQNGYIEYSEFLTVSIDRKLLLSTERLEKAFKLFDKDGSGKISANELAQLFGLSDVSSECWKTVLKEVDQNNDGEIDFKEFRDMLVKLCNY
Chain of Calcium-dependent protein kinase 1 (Plasmodium falciparum (isolate 3D7)) (P62344 whole entry, looked up): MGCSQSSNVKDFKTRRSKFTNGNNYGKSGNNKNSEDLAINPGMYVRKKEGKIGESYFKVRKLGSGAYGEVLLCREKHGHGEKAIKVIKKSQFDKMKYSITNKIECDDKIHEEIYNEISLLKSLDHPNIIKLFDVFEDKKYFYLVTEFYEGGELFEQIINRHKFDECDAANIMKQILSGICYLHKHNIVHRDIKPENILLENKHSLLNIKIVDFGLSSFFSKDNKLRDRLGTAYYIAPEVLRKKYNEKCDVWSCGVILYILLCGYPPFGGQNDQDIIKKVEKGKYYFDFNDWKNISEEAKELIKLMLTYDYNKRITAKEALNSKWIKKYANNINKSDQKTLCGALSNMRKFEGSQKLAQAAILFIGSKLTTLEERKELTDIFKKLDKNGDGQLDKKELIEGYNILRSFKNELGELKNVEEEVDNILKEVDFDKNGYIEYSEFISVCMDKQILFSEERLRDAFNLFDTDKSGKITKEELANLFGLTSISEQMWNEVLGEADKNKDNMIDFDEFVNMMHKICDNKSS

What is called inhibition is the relative decrease from the control value, in per cent. As for `CCN(CC)C(C)(C)CN(Cc1ccc(-c2ccc(C(F)(F)F)cc2)cc1)C(=O)Cn1c(CCc2cccc(F)c2F)nc(=O)c2ccccc21`, the growth inhibition is 79% (active) in experiment [1] and 91% (active) in experiment [4]. Also, the results for the inhibition in experiment [2] and in experiment [3] were 53% (active) and -2%, respectively. The result in experiment [5], in experiment [6], in experiment [7] and in experiment [8] was inactive.

On to `CN(C)c1ccc(CN2CCCC(CNC(=O)c3ccc(-c4cccc(C(F)(F)F)c4)s3)C2)cc1` (stereo not given), for which the growth inhibition in experiment [1] is 37%; in experiment [4] it was 89% (active). The inhibition in experiment [2] is 32%; in experiment [3], 0%. For the same compound, the outcome in experiment [5], in experiment [6], in experiment [7] and in experiment [8] was inactive.

For `Cc1ccc(C(=O)N2CCN(Cc3nccs3)CC2)cc1`, the growth inhibition in experiment [1] is -2%; in experiment [4] it was 86% (active). Further, the figures for the inhibition in experiment [2] and in experiment [3] were -6% and 0%, respectively. Further, the result in experiment [5], in experiment [6], in experiment [7] and in experiment [8] was inactive.

Consider `Cc1c(C)c2c(c(C)c1O)CCC(C)(CCC(=O)O)O2` (stereo not given), for which the growth inhibition in experiment [1] was -4%; in experiment [4] it was 96% (active). The inhibition in experiment [2] was 8%; in experiment [3], 0%. Also, the outcome in experiment [5], in experiment [6], in experiment [7] and in experiment [8] was inactive.

As to `O=C(Nc1ccc(CN2CCOCC2)cc1)c1ccc(-c2cc(Cl)ccc2Cl)o1`, the growth inhibition is 13% in experiment [1] and 101% (active) in experiment [4]. The inhibition in experiment [2] is 5%; in experiment [3], -1%. The outcome in experiment [5], in experiment [6], in experiment [7] and in experiment [8] was inactive.

`CC(C)CNC(=O)CN1C(=O)C(c2ccccc2)(c2ccccc2)N=C1N`: the growth inhibition in experiment [1] was 46%; in experiment [4] it was 94% (active). The inhibition in experiment [2] is 15%; in experiment [3], -1%. The outcome in experiment [5], in experiment [6], in experiment [7] and in experiment [8] was inactive.

`Cc1cc(C(=O)OCC(=O)Nc2c(C)n(C)n(-c3ccccc3)c2=O)c(C)n1-c1ccc(F)cc1`: the growth inhibition in experiment [1] was 99% (active); in experiment [4] it was 100% (active). Moreover, the inhibition is -4% in experiment [2] and -1% in experiment [3]. The outcome in experiment [5], in experiment [6], in experiment [7] and in experiment [8] was inactive.

Take `COc1ccc2nc(N)nc(C)c2c1`: the growth inhibition in experiment [1] was 1%; in experiment [4] it was 90% (active). Besides, the inhibition in experiment [2] and in experiment [3] was 5% in each case. Further, the outcome in experiment [5], in experiment [6], in experiment [7] and in experiment [8] was inactive.

As to `Cc1sc(NC(=O)c2ccc([N+](=O)[O-])cc2Cl)c(C(N)=O)c1C`, the figures for the growth inhibition in experiment [1] and in experiment [4] were 2% and 94% (active), respectively. Moreover, the inhibition in experiment [2] is 2%; in experiment [3], 1%. In addition, the outcome in experiment [5], in experiment [6], in experiment [7] and in experiment [8] was inactive.

With `COc1ccc2nc(C)cc(Nc3ccc(N4CCN(C)CC4)cc3)c2c1`, the growth inhibition was 3% in experiment [1] and 101% (active) in experiment [4]. In addition, the values for the inhibition in experiment [2] and in experiment [3] were 1% and -1%, respectively. Besides, the outcome in experiment [5], in experiment [6], in experiment [7] and in experiment [8] was inactive.

With `COC(=O)c1c(C#N)c(OC)cc(O)c1CSC[C@H](Nc1nc(-c2ccc([N+](=O)[O-])cc2)cs1)C(=O)NCCN1CCCCC1`, the growth inhibition in experiment [1] was 88% (active); in experiment [4], 85% (active). For the same compound, the results for the inhibition in experiment [2] and in experiment [3] were 5% and -2%, respectively. Moreover, the outcome in experiment [5], in experiment [6], in experiment [7] and in experiment [8] was inactive.

`CN(CCc1ccccc1)c1ncc(-c2ccccc2CNCc2ccccc2O)cn1`: the values for the growth inhibition in experiment [1] and in experiment [4] were 94% (active) and 99% (active), respectively. Also, the inhibition is 10% in experiment [2] and -2% in experiment [3]. The outcome in experiment [5], in experiment [6], in experiment [7] and in experiment [8] was inactive.

For `FC(F)(F)c1ccc(Nc2nnnc3ccccc23)cc1`, the growth inhibition was 82% (active) in experiment [1] and 90% (active) in experiment [4]. Moreover, the inhibition in experiment [2] is 3%; in experiment [3], -6%. Besides, the result in experiment [5], in experiment [6], in experiment [7] and in experiment [8] was inactive.

In the case of `Cc1[nH]c(C)c(-c2ccc(OCc3ccc(F)cc3)nc2)c(=O)c1Br`, the growth inhibition in experiment [1] and in experiment [4] was 97% (active) in each case. Further, the inhibition in experiment [2] was 41%; in experiment [3], -4%. In addition, the result in experiment [5], in experiment [6], in experiment [7] and in experiment [8] was inactive.

As for `COc1ccc(C2CCN(CCN3CCC(NC(=O)c4ccc(-c5cccc(C(F)(F)F)c5C(F)(F)F)cc4)CC3)CC2)c(OC)c1`, the growth inhibition in experiment [1] was 61% (active); in experiment [4] it was 102% (active). Further, the inhibition was 35% in experiment [2] and -4% in experiment [3]. In addition, the result in experiment [5], in experiment [6], in experiment [7] and in experiment [8] was inactive.

For the compound `Cc1cccc2[nH]c(-c3ccc(-c4ccc(CN5CCCC(O)C5)cc4)s3)nc12` (stereo not given), the growth inhibition in experiment [1] was 29%; in experiment [4], 101% (active). Also, the inhibition is 38% in experiment [2] and -1% in experiment [3]. Also, the outcome in experiment [5], in experiment [6], in experiment [7] and in experiment [8] was inactive.

As for `CCCN1CCCN(Cc2cccc(NC(=O)c3ccc(-c4ccccc4)cc3)c2)CC1`, the results for the growth inhibition in experiment [1] and in experiment [4] were 15% and 92% (active), respectively. Also, the figures for the inhibition in experiment [2] and in experiment [3] were 34% and 1%, respectively. Moreover, the outcome in experiment [5], in experiment [6], in experiment [7] and in experiment [8] was inactive.

Take `Fc1ccc2nc(-c3cccc(-c4ccc(CN5CCN(CCN6CCOCC6)CC5)cc4)c3)[nH]c2c1`: the results for the growth inhibition in experiment [1] and in experiment [4] were 100% (active) and 101% (active), respectively. In addition, the inhibition in experiment [2] was 30%; in experiment [3] it was -3%. The result in experiment [5], in experiment [6], in experiment [7] and in experiment [8] was inactive.

`CC1CCCN(Cc2cc(Cl)cc(Cl)c2O)C1` (stereo not given): the growth inhibition was 77% (active) in experiment [1] and 89% (active) in experiment [4]. Moreover, the inhibition is 22% in experiment [2] and 5% in experiment [3]. In addition, the outcome in experiment [5], in experiment [6], in experiment [7] and in experiment [8] was inactive.

On to `CC(C)(C)OC(=O)NCC(=O)N(Cc1ccccc1)Cc1ccccc1`, for which the growth inhibition in experiment [1] was 93% (active); in experiment [4] it was 97% (active). Moreover, the figures for the inhibition in experiment [2] and in experiment [3] were -10% and 2%, respectively. The result in experiment [5], in experiment [6], in experiment [7] and in experiment [8] was inactive.

Values taken from PubChem BioAssay.
